Read-out in experiment [1]: Pyruvate Dehydrogenase Kinase 4 (PDK4), PDK4 (gene 5166)
Put plainly: LTEA_HepaRG_PDK4: Life Technologies and Expression Analysis (LTEA) Assay for Pyruvate Dehydrogenase Kinase 4 (PDK4) using HepaRG (AID 2283525). As to conditions: mRNA level, 48 h; actives raise or lower the signal. In a few lines: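 In this multiplexed human HepaRG expression assay, cells are treated 48 h with test chemicals across an eight-point range starting at 100 uM. PDK4 mRNA changes, normalized to ACTB/GAPDH/POLR2A, are fitted in both directions relative to vehicle.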

Read-out in experiment [2]: NAD(P)H dehydrogenase [quinone] 1 (NQO1), NQO1 (gene 1728)
Put plainly: LTEA_HepaRG_NQO1: Life Technologies and Expression Analysis (LTEA) Assay for NAD(P)H dehydrogenase [quinone] 1 (NQO1) using HepaRG (AID 2283526). As to conditions: mRNA level, 48 h; actives raise or lower the signal. In a few lines: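 Differentiated HepaRG cells, plated 48 h and then switched to serum-free induction medium, were exposed in duplicate for 48 h to 8-point half-log concentrations up to 100 uM in 0.5% DMSO. mRNA measured by qRT-PCR, normalized to ACTB, GAPDH, POLR2A; bidirectional fit versus DMSO.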

Read-out in experiment [3]: Nuclear factor erythroid 2-related factor 2 (Homo sapiens) (UniProt Q16236)
Kind of experiment: LTEA_HepaRG_NFE2L2: Life Technologies and Expression Analysis (LTEA) Assay for Nuclear factor erythroid 2-related factor 2 (NFE2L2) Transcription Factor using HepaRG (AID 2283527).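 Further: TaqMan qRT-PCR transcript level normalised to ACTB GAPDH and POLR2A housekeeping genes.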 As to conditions: mRNA level, 48 h; actives raise or lower the signal. Summed up: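 Transcript level of NFE2L2 is the read-out, measured by microfluidic TaqMan qRT-PCR and normalized to three housekeeping genes. Human HepaRG cultures received test chemical for 48 h at up to 100 uM in half-log steps. Gain or loss of signal is fitted relative to 0.5% DMSO.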

Read-out in experiment [4]: succinate dehydrogenase complex iron sulfur subunit B (SDHB), SDHB (gene 6390)
Kind of experiment: LTEA_HepaRG_SDHB: Life Technologies and Expression Analysis (LTEA) Assay for succinate dehydrogenase complex iron sulfur subunit B (SDHB) using HepaRG (AID 2283528). Particulars: mRNA level, 48 h; actives raise or lower the signal. In a few lines: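 HepaRG, 48 h exposure, 8-pt half-log series from 100 uM in 0.5% DMSO, duplicates. Readout: SDHB mRNA by Fluidigm qRT-PCR vs housekeeping genes; bidirectional fit relative to DMSO.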

Read-out in experiment [5]: Signal transducer and activator of transcription 3 (Homo sapiens) (UniProt P40763)
Kind of experiment: LTEA_HepaRG_STAT3: Life Technologies and Expression Analysis (LTEA) Assay for Signal transducer and activator of transcription (STAT3) using HepaRG (AID 2283529). As to conditions: mRNA level, 48 h; actives raise or lower the signal. In a few lines:
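Read-out is STAT3 mRNA level by qRT-PCR, normalized to three housekeeping genes, in human HepaRG liver cells treated for 48 h. Concentrations ran from 100 uM downward in half-log steps; curves were fitted for gain or loss relative to 0.5% DMSO.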

Read-out in experiment [6]: solute carrier (SLCO1B1), SLCO1B1 (gene 10599)
Kind of experiment: LTEA_HepaRG_SLCO1B1: Life Technologies and Expression Analysis (LTEA) Assay for solute carrier (SLCO1B1) using HepaRG (AID 2283530). Particulars: mRNA level, 48 h; actives raise or lower the signal. In a few lines:
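Human HepaRG cultures treated for 48 h with an eight-concentration half-log series topping at 100 uM; SLCO1B1 measured by qRT-PCR and fitted bidirectionally relative to DMSO.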

Read-out in experiment [7]: sulfotransferase 2A1 (SULT2A1), SULT2A1 (gene 6822)
Kind of experiment: LTEA_HepaRG_SULT2A1: Life Technologies and Expression Analysis (LTEA) Assay for sulfotransferase 2A1 (SULT2A1) using HepaRG (AID 2283531). As to conditions: mRNA level, 48 h; actives raise or lower the signal. Summed up: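 Gene-expression endpoint in a human liver cell line: SULT2A1 mRNA change after 48 h chemical treatment, curves fitted in both directions relative to 0.5% DMSO vehicle. Concentrations spanned eight half-log steps from 100 uM.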

Read-out in experiment [8]: Transforming Growth Factor (TGFA), TGFA (gene 7039)
Kind of experiment: LTEA_HepaRG_TGFA: Life Technologies and Expression Analysis (LTEA) Assay for Transforming Growth Factor (TGFA) using HepaRG (AID 2283532). Particulars: mRNA level, 48 h; actives raise or lower the signal. Summed up: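 HepaRG (human liver line), 48 h exposure, 8 conc. half-log down from 100 uM, 0.5% DMSO vehicle, duplicates; serum-free induction medium. TGFA mRNA by TaqMan qRT-PCR, ACTB/GAPDH/POLR2A normalization; gain/loss fit vs DMSO.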

Read-out in experiment [9]: Transforming Growth Factor (TGFB1), TGFB1 (gene 7040)
Kind of experiment: LTEA_HepaRG_TGFB1: Life Technologies and Expression Analysis (LTEA) Assay for Transforming Growth Factor (TGFB1) Transporter using HepaRG (AID 2283533). Particulars: mRNA level, 48 h; actives raise or lower the signal. In a few lines:
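Eight-point concentration-response (max 100 uM, half-log) in HepaRG under serum-free induction conditions, 48 h. TGFB1 mRNA by qRT-PCR, housekeeping-normalized.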

Read-out in a further experiment: TIMP1, TIMP1 (gene 7076)
Kind of experiment: LTEA_HepaRG_TIMP1: Life Technologies and Expression Analysis (LTEA) Assay for TIMP1 using HepaRG (AID 2283534). As to conditions: mRNA level, 48 h; actives raise or lower the signal. Summed up:
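TIMP1 induction or repression in HepaRG cells after 48 h chemical exposure (eight concentrations, highest 100 uM), assessed by normalized qRT-PCR with bidirectional fitting to DMSO controls.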

Read-out in experiment [10]: Tumor necrosis factor receptor 1 (TNFRSF1A), TNFRSF1A (gene 7132)
Kind of experiment: LTEA_HepaRG_TNFRSF1A: Life Technologies and Expression Analysis (LTEA) Assay for Tumor necrosis factor receptor 1 (TNFRSF1A) using HepaRG (AID 2283535). Particulars: mRNA level, 48 h; actives raise or lower the signal. Summed up: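 Assay uses 48 h chemical treatment of differentiated HepaRG monolayers, tested in duplicate at eight concentrations from 100 uM downward in 0.5% DMSO. mRNA is normalized to ACTB, GAPDH and POLR2A, with induction or suppression fitted relative to vehicle.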

Read-out in experiment [11]: Thyroid Hormone Responsive (THRSP), THRSP (gene 7069)
Kind of experiment: LTEA_HepaRG_THRSP: Life Technologies and Expression Analysis (LTEA) Assay for Thyroid Hormone Responsive (THRSP) using HepaRG (AID 2283536). As to conditions: mRNA level, 48 h; actives raise or lower the signal. In a few lines:
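mRNA induction or loss relative to 0.5% DMSO vehicle was fitted bidirectionally across an eight-point curve whose highest exposure was 100 uM. Human HepaRG liver cells received chemicals in duplicate over 48 h before RNA extraction.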

Read-out in experiment [12]: Cellular tumor antigen p53 (Homo sapiens) (UniProt P04637)
Kind of experiment: LTEA_HepaRG_TP53: Life Technologies and Expression Analysis (LTEA) Assay for Tumor Protein P53 (TP53) using HepaRG (AID 2283537). As to conditions: mRNA level, 48 h; actives raise or lower the signal. In a few lines: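 HepaRG, 48 h exposure, top 100 uM, half-log 8-point, 0.5% DMSO vehicle, duplicates. Read: TP53 mRNA by TaqMan qRT-PCR, normalised to ACTB/GAPDH/POLR2A; bidirectional fit vs DMSO.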

Read-out in experiment [13]: UDP glucuronosyltransferase (UGT1A1), UGT1A1 (gene 54658)
Put plainly: LTEA_HepaRG_UGT1A1: Life Technologies and Expression Analysis (LTEA) Assay for UDP glucuronosyltransferase (UGT1A1) using HepaRG (AID 2283538). Particulars: mRNA level, 48 h; actives raise or lower the signal. Summed up: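 Differentiated human HepaRG cells in serum-free induction medium were exposed in duplicate for 48 h to eight half-log concentrations up to 100 uM in 0.5% DMSO. UGT1A1 mRNA was quantified by TaqMan qRT-PCR, normalized to ACTB, GAPDH and POLR2A, and fitted bidirectionally against DMSO.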

Read-out in experiment [14]: UDP glucuronosyltransferase (UGT1A6), UGT1A6 (gene 54578)
Put plainly: LTEA_HepaRG_UGT1A6: Life Technologies and Expression Analysis (LTEA) Assay for UDP glucuronosyltransferase (UGT1A6) using HepaRG (AID 2283539). Particulars: mRNA level, 48 h; actives raise or lower the signal. In a few lines:
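Measures mRNA change in HepaRG hepatic cells exposed 48 h to chemicals (eight-point, maximum 100 uM, 0.5% DMSO vehicle) in serum-free induction medium. Expression normalized to endogenous controls; DMSO served as negative control and baseline.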

Read-out in experiment [15]: X-box binding protein 1 (XBP1), XBP1 (gene 7494)
Kind of experiment: LTEA_HepaRG_XBP1: Life Technologies and Expression Analysis (LTEA) Assay for X-box binding protein 1 (XBP1) using HepaRG (AID 2283540). Particulars: mRNA level, 48 h; actives raise or lower the signal. In a few lines:
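Eight concentrations (half-log, highest 100 uM, 0.5% DMSO) tested in duplicate on HepaRG cells over 48 h in serum-free induction medium; qRT-PCR of XBP1 normalised to ACTB, GAPDH, POLR2A.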

Experiment [16] is described as follows: LTEA_HepaRG_LDH_cytotoxicity: Cytotoxicity Assessment in the Life Technologies and Expression Analysis (LTEA) Assay (AID 2283563; active means hit-call score of the fitted dose curve at least 0.9, where 1 is the maximum;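 on AC50: LDH activity released into spent culture medium as a marker of cell death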). Summed up:
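Spent-medium LDH after 48 h chemical exposure of HepaRG cells in serum-free induction medium; eight concentrations, half-log dilutions from 100 uM, duplicate wells, fitted upward relative to 0.5% DMSO.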

The nature of experiment [17]: ATG_XTT_Cytotoxicity: Cytotoxicity Assessment in the Attagene TRANS-FACTORIAL HepG2 Assay (AID 2283584; active means hit-call score of the fitted dose curve at least 0.9, where 1 is the maximum). In a few lines: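 24 h chemical exposure of reporter-transfected HepG2; XTT signal loss vs DMSO indicates cytotoxicity.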
The target in experiment [18] is Cellular tumor antigen p53 (Homo sapiens) (UniProt P04637). Put plainly: TOX21_p53_BLA_p2_ratio: Tox21 HCT-116 p53 Agonism Beta-lactamase Assay, Ratio, Phase 2 (AID 2283592; active means hit-call score of the fitted dose curve at least 0.9, where 1 is the maximum). Summed up:
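Human colon HCT116 cells with an inducible p53 beta-lactamase reporter are exposed to test chemicals for 16 h at 37C. Reporter induction is read as the 460/530 nm emission ratio after CCF4-AM loading, normalized to DMSO.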

Experiment [19] is described as follows: TOX21_p53_BLA_p2_viability: Viability Assessment in the Tox21 HCT-116 p53 Agonism Beta-lactamase Assay, Phase 2 (AID 2283591; active means hit-call score of the fitted dose curve at least 0.9, where 1 is the maximum;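 further: compound exposure lasted 16 h at 37 °C; actives lower the ATP signal meaning cytotoxicity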). In a few lines:
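Cytotoxicity readout: CellTiter-Glo ATP luminescence, 30 min at room temperature, after the beta-lactamase read. Cells were HCT116 exposed 16 h at 37C to compounds pin-transferred at 217-fold dilution from DMSO stocks.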

Results filed as inconclusive are left out. Activity calls are given as the source filed them. How the source made its calls, unless noted: active means hit-call score of the fitted dose curve at least 0.9, where 1 is the maximum; inactive means score below 0.9.

Nuclear factor erythroid 2-related factor 2 (Homo sapiens), sequence (Q16236 whole entry, looked up): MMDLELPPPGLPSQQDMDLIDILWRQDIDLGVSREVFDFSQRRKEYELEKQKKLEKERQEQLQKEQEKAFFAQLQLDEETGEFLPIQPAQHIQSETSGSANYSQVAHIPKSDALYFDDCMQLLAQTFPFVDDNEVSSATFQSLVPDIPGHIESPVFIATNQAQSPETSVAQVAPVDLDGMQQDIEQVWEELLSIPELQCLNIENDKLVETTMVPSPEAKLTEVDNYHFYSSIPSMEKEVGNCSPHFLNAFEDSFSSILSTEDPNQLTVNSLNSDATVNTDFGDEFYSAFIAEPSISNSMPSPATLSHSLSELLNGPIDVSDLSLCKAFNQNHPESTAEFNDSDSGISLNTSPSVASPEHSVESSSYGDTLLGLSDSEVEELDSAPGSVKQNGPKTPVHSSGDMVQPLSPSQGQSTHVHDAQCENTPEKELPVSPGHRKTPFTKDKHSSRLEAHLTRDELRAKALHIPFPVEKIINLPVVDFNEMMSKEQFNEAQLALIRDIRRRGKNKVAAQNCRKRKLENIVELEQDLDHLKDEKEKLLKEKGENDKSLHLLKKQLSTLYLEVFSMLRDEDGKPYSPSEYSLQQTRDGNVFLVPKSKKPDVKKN
Signal transducer and activator of transcription 3 (Homo sapiens), sequence (P40763 whole entry, looked up): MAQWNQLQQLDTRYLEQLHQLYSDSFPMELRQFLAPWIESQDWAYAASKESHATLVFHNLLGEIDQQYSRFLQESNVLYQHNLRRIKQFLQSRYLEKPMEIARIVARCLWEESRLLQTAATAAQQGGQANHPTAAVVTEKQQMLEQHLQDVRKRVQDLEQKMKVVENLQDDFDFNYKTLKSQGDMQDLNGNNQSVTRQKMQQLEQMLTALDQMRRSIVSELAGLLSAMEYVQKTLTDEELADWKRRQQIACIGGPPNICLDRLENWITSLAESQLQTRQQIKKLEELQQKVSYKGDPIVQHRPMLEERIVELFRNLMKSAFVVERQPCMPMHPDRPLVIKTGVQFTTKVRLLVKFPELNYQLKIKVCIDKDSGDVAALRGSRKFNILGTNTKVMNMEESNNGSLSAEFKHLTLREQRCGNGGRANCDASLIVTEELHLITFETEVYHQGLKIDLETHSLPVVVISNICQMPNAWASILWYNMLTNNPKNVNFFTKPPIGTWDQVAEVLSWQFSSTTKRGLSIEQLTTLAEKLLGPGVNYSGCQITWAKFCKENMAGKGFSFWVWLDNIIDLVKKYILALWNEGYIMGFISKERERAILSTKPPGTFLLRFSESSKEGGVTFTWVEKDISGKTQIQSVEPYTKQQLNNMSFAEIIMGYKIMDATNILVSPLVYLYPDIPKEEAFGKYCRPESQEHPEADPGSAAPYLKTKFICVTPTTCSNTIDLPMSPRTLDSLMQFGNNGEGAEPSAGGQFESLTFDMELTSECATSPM
Cellular tumor antigen p53 (Homo sapiens), sequence (P04637 whole entry, looked up): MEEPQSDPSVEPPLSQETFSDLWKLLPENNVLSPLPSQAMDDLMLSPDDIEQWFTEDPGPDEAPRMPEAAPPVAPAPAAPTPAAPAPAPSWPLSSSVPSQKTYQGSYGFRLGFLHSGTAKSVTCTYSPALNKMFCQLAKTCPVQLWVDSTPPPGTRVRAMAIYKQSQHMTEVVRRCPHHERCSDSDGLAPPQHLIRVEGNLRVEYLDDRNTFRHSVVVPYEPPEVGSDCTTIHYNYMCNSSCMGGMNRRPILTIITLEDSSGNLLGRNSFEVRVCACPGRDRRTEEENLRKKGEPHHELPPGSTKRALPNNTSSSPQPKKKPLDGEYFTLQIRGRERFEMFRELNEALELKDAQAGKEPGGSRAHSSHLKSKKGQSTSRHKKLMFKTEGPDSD

What is called AC50 is the midpoint of the concentration-response curve, whichever way the signal moves. With `CCC(C)c1cc([N+](=O)[O-])cc([N+](=O)[O-])c1O` (configuration not stated), the call in [1], in experiment [3], in experiment [9], in experiment [15] and in [17] was inactive. For the same compound, the AC50 in experiment [2] is 3.47 µM (active); in [4], 0.656 µM (active); in experiment [5] it was 0.631 µM (active); in experiment [6], 2.32 µM (active); in experiment [7], 3.13 µM (active); in experiment [8], 4.14 µM (active). Also, the concentration at half-maximal activity (AC50) in the experiment with TIMP1, TIMP1 (gene 7076) is 2.51 µM (active); in experiment [10], 4.74 µM (active); in experiment [11], 1.98 µM (active); in [12], 1.55 µM (active); in experiment [13] it was 1.83 µM (active); in [14] it was 4.17 µM (active). The concentration at half-maximal activity (AC50) was 3.73 µM (active) in [16] and 4.16 µM (active) in experiment [18].
`Clc1ccc(Cl)cc1`: the compound was classed as inactive in experiment [1], in experiment [2], in experiment [3], in experiment [4], in [5] and in experiment [6]. In addition, the outcome was “inactive” in experiment [7]; “inactive” in experiment [8]; “inactive” in experiment [9]; “inactive” in the experiment with TIMP1, TIMP1 (gene 7076); “inactive” in experiment [10]; “inactive” in experiment [11]. The compound was called inactive in experiment [12], in experiment [13], in [14], in experiment [15], in [16] and in experiment [17]. For the same compound, the compound was called inactive in experiment [19] and in experiment [18].
For `O=C(O)C(F)(F)C(F)(F)C(F)(F)C(F)(F)C(F)(F)F`, the values for the half-maximal activity concentration (AC50) in experiment [1] and in [6] were 14.9 µM (active) and 9.92 µM (active), respectively. The result in experiment [2], in experiment [3], in experiment [4], in [5], in experiment [7] and in experiment [8] was inactive. The outcome in [9] was “inactive”; in the experiment with TIMP1, TIMP1 (gene 7076) it was “inactive”; in experiment [10], “inactive”; in [11], “inactive”; in experiment [12], “inactive”; in [13], “inactive”. Moreover, the compound was classed as inactive in [14], in experiment [15], in experiment [16] and in experiment [18].

(Values after PubChem BioAssay (EPA / NIEHS).)
